# MCF10A rerep: DNA re-replication induction in MCF 10a cells; MCF 10A DNA re-replication, Hoechst nuclear intensity, 48 h; Potency, µM (highest dose often 46.1 µM), inactives show at the highest dose activity, positive = re-replication, hits mostly activators; hit rate 2.9% among 350,000; note: % of control where 0% means no effect; nearly all actives have a fitted effect of over 50% in size
# KB-3-1 cytotox: KB-3-1 parental cell cytotoxicity; hit rate 1.4% among 400,000; KB-3-1 viability, CellTiter-Glo ATP luminescence, 72 h; Potency, µM (titrated, usually from 46.1 µM), usual class: cytotoxic; note: % is set by controls: 0 for no effect and ±100 for the full control effect; nearly all actives have a fitted effect of over 60% in size
#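 Parental KB-3-1 adenocarcinoma cells in phenol-red-free DMEM with 10% FBS were pin-treated with compounds at several concentrations, incubated 72 h at 37 °C, and viability read by CellTiter-Glo luminescence; concentration-effect curves were fitted after normalization.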
# KB-V1 MDR tox: KB-V1 MDR subline cytotoxicity | KB-V1 MDR cells viability, CellTiter-Glo, 72 h | Potency, µM (highest dose often 46.1 µM), usual class: cytotoxic | hit rate 3.4% among 400,000; note: % is set by controls: 0 for no effect and ±100 for the full control effect; nearly all actives have a fitted effect of over 60% in size
#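 KB-V1 MDR subline cells in DMEM (phenol-red free, 10% FBS) exposed to compounds in qHTS concentration series for 72 h at 37 degrees C. Viability read by CellTiter-Glo luminescence; concentration-effect curves fitted after normalization and correction.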
# HT1080-NT tox: kills 2HG-producing HT-1080-NT fibrosarcoma cells. hit rate 1.6% among 360,000. HT-1080-NT fibrosarcoma viability, CellTiter-Glo ATP luminescence, 48 h. Potency, µM (titrated, usually from 46.1 µM), without a hit: top-dose activity, negative = less viability, actives largely listed as cytotoxic;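 note: NT is the 2HG producing partner of a matched IDH1 knockdown line; 0% = DMSO-treated cells and -100% = media-only wells without cells; nearly all actives have a fitted effect of over 55% in size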
#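 HT-1080-NT; 750 cells/well; 5% FBS RPMI; 48 h compound, 37 degrees C; CellTiter-Glo luminescence; curve fitting and curve-class assignment.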
# HT1080 IDH1KD tx: toxicity to HT-1080 IDH1 knockdown cells (counter line); HT-1080 IDH1 knockdown viability, ATP luminescence, 48 h; Potency, µM (titrated, usually from 46.1 µM), inactives show at the highest dose activity, negative = toxicity, most hits filed as cytotoxic; hit rate 2% among 360,000; AID 686971;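 note: 0% = DMSO wells and -100% = cell-free medium wells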
#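 After a 2 h attachment period, IDH1KD HT-1080 cells took pin-transferred compound for 48 h at 37 °C; ATP-based luminescence after 10 min room-temperature reagent incubation reported viability.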
# SW480 rereplic: DNA re-replication induction in SW480 cells | hit rate 1.8% among 340,000 | Potency, µM (top dose mostly 46.1 µM), for the others: top-dose re-replication activation, actives largely listed as activators | AID 624297 | SW480 DNA re-replication, Hoechst DNA content imaging, 48 h; note: % of control where 0% means no effect; nearly all actives have a fitted effect of over 55% in size
#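 Treated cells incubate 48 hr (37 C, 5% CO2), are stained 40 min with Hoechst, and nuclear fluorescence is enumerated; a rise in nuclei with high DNA signal marks re-replication.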
# An asterisk follows results filed as active; i = inactive; ? = inconclusive; nt = not tested or not shown. Sampled rows, rich in hits. Any-hit rate of the full collection: about 7.9%. Calls come from the whole dose curve; as a rule, active = well fitted curve in the direction sought with a large enough effect; inconclusive = small, poorly fitted or top-dose-only effect, or another doubt; inactive = no such curve, though single readings can be large; an effect the other way counts as inactive or inconclusive. Potency is the fitted concentration of half-maximal effect.
SMILES,MCF10A rerep,KB-3-1 cytotox,KB-V1 MDR tox,HT1080-NT tox,HT1080 IDH1KD tx,SW480 rereplic
COc1ccccc1NC(=O)C1CCN(S(=O)(=O)c2ccc3[nH]c4c(c3c2)CCCCC4)CC1,nt,i,i,nt,nt,nt
COc1cc2c(cc1OC)C(COc1ccc(C(C)C)cc1)N(C(=O)c1ccc(S(=O)(=O)N3CCCC3)cc1)CC2 (stereo not given),nt,i,i,nt,nt,nt
Cc1ccc(C(=O)N/N=C/c2nc3ccccc3n2C)cc1,-1.7%,?,?,8.91µM*,10µM*,1.0%
Cc1ccccc1C(=O)NC(CC(C)C)C(=O)N1CCN(c2ccccc2)CC1 (stereo not given),-24.1%,i,i,9.7%,1.9%,11.3%
C=CCn1c(SCC(=O)NC2CCCCC2)nnc1-c1ccc(OC)cc1,-37.9%,i,4.11µM*,15.1%,15.5%,-7.5%
CCN(CC)CCCNC(=O)c1ccc2c(Cl)c3c(nc2c1)CCCC3,9.0%,i,?,23.1µM*,29.1µM*,-1.3%
CSCC[C@H](NC(=O)C1CCN(S(=O)(=O)c2ccc(C)cc2C)CC1)c1nc2ccccc2[nH]1,3.2%,i,23.1µM*,-3.8%,-1.2%,13.6%
COc1ccc(C2NC(=O)N(C)C3=C2C(=O)N(c2ccc(Br)cc2)C3)cc1 (stereo not given),nt,i,i,nt,nt,nt
Cc1ccc(CSc2c(C)cnc3c2c(=O)n(C)c(=O)n3C)cc1,nt,i,?,nt,nt,nt
CC1CCCN(CCCOc2ccc(Cl)cc2Br)C1 (stereo not given),?,?,16.4µM*,-1.2%,-18.9%,5.6%
CCCCCCc1ccc(-c2ncc(N)cn2)cc1,12.6µM*,i,i,-23.9%,?,7.4%
Cc1ccc(NC(=O)C(C)Oc2ccccc2)cc1S(=O)(=O)N1CCCCCC1 (stereo not given),13.3%,i,i,-14.6%,-18.0%,-1.4%
COc1ccc(OC)c(-c2csc(N(Cc3ccco3)C(=O)c3ccco3)n2)c1,?,i,i,-3.6%,?,1.0%
N#Cc1ccccc1COC(=O)CCC(=O)c1cccs1,7.9%,i,?,-4.9%,6.8%,?
Cc1ccc(-c2[nH]ncc2CNC(C)c2ccccc2)cc1 (stereo not given),nt,i,i,nt,nt,nt
Cc1ccc(N(Cc2cc3cccc(C)c3[nH]c2=O)S(=O)(=O)c2ccccc2)c(C)c1,1.5%,i,i,0.9%,5.1%,-0.9%
CC(C)Oc1ccccc1C1CC(=O)Nc2cc3c(cc21)OCO3 (stereo not given),0.517µM*,2.59µM*,1.3µM*,3.66µM*,1.84µM*,?
CN1CCN(CCCNc2c(C=O)c(=O)[nH]c3ccccc23)CC1,7.2%,i,i,10.0%,7.6%,-16.4%
CC(C)CNC(=S)Nc1ccc(Oc2ccccc2)cc1,8.2µM*,20.6µM*,16.4µM*,-6.1%,-16.8%,-6.5%
CC(C)(Oc1ccc(Cl)cc1)C(=O)N(Cc1ccccc1)c1ccccn1,8.0%,i,14.6µM*,5.1%,4.9%,?
CCCCCCOC(=O)C(C#N)c1nc2ccccc2nc1N1CCOCC1 (stereo not given),2.6%,i,i,3.5%,1.2%,-4.9%
O=C(COc1cccnc1[N+](=O)[O-])Nc1cccc(S(=O)(=O)N2CCOCC2)c1,4.4%,i,i,-1.0%,4.0%,0.9%
CC(=O)N1N=C(c2ccccc2)CC1c1cn(C)c2ccccc12 (stereo not given),17.4%,i,23.1µM*,0.5%,-8.3%,19.8%
COc1cccc(CNC(=O)[C@@H]2CCCN2C(=O)[C@H]2CCCCN2)c1,nt,i,i,6.0%,11.5%,nt
CCOc1ccccc1NS(=O)(=O)c1ccc(-c2cnc(C3CC3)o2)cc1,?,0.291µM*,?,0.206µM*,0.206µM*,?
SMILES,MCF10A rerep,KB-3-1 cytotox,KB-V1 MDR tox,HT1080-NT tox,HT1080 IDH1KD tx,SW480 rereplic
O=C(C=Cc1ccc2c(c1)OCO2)C=Cc1ccc2c(c1)OCO2,nt,i,?,6.7%,10.6%,nt
CCCCCc1ccc(-c2nnc(N)s2)cc1,?,i,?,-12.4%,-15.0%,-8.5%
COCCOC(=O)c1[nH]c2c(c1C)C(=O)CC(c1cccs1)C2 (stereo not given),?,1.84µM*,1.46µM*,?,4.61µM*,2.59µM*
Cn1c(-c2ccccc2)c(Sc2ccccc2)c2cc(-c3ccc4cc[nH]c4c3)ccc21,nt,i,i,13.8%,3.6%,nt
Cc1ccc(Nc2nc(-c3cccnc3)nc3ccccc23)cc1,14.6µM*,?,?,?,?,9.2µM*
Cc1ccc(N(C(=O)c2csnn2)C(C(=O)NC2CCCCC2)c2ccco2)cc1 (stereo not given),15.4%,i,i,-0.7%,-10.7%,3.9%
c1ccc(CN2CCC3(CC2)Nc2ccccc2CO3)cc1,1.5%,i,i,?,-3.8%,4.4%
O=C(Nc1cccnc1)c1ccc(CN2CCc3ccccc3C2)cc1,8.6%,i,?,0.5%,-19.2%,0.0%
Cc1ccc2nc(SCC(=O)c3ccccc3)nc(=O)n2c1,0.7%,i,i,-4.6%,-6.4%,1.84µM*
O=C(NC(c1ccco1)c1cc(Cl)c2cccnc2c1O)c1ccsc1 (stereo not given),nt,?,i,nt,nt,nt
CC1=C/C(=C\c2ccc(N(C)C)cc2)c2ccccc21,nt,i,i,nt,nt,nt
CCOC(=O)C1CCCN(C(=O)CCNS(=O)(=O)c2cc(Br)cnc2N)C1 (stereo not given),9.6%,i,i,-1.6%,1.5%,23.0%
COc1ccc(NS(=O)(=O)c2ccc(-c3cnc(C4CC4)o3)cc2)cc1OC,?,2.06µM*,?,14.6µM*,14.6µM*,3.3%
CCCCCCNC(=O)C(C#N)c1nc2ccccc2nc1N1CCOCC1 (stereo not given),-4.0%,i,i,1.2%,1.5%,-4.1%
COc1ccccc1CC(=O)N1CCN(c2cccc(C(F)(F)F)c2)CC1,4.9%,i,11.6µM*,?,-16.4%,-3.3%
O=C(CCN1C(=O)C2CCCCC2C1=O)N1CCN(S(=O)(=O)c2ccccc2)CC1 (stereo not given),1.9%,i,i,5.4%,-0.7%,-33.8%
COc1ccc(NC(=O)c2cccc(S(=O)(=O)N3CCc4ccccc43)c2)cn1,13.6%,i,13µM*,-14.2%,-15.3%,-1.8%
N/C(=N\OC(=O)C12CC3CC(CC(C3)C1)C2)c1ccncc1,?,i,i,-3.5%,-15.5%,-8.0%

# From PubChem
